Assay [1] deals with human Norepinephrine Transporter (NET), SLC6A2 (gene 6530) (UniProt P23975). Description: NVS_TR_hNET: NovaScreen (NVS) Transporter Assay for human Norepinephrine Transporter (NET) (AID 2283377).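 For AC50: displacement of radioligand from human NET seen as loss of scintillation signal.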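 Note: cell-free membrane protein extracted from CHO cells expressing human NET.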 In short, it runs like this: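 Scintillation counts of filter-retained radioligand served as the readout, taken 1 h post-dosing in a cell-free CHO-derived system. Test chemicals ran first at 25 uM in duplicate; confirmed hits were retested across concentrations.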
human Norepinephrine Transporter (NET), SLC6A2 (gene 6530), sequence (P23975 whole entry, looked up): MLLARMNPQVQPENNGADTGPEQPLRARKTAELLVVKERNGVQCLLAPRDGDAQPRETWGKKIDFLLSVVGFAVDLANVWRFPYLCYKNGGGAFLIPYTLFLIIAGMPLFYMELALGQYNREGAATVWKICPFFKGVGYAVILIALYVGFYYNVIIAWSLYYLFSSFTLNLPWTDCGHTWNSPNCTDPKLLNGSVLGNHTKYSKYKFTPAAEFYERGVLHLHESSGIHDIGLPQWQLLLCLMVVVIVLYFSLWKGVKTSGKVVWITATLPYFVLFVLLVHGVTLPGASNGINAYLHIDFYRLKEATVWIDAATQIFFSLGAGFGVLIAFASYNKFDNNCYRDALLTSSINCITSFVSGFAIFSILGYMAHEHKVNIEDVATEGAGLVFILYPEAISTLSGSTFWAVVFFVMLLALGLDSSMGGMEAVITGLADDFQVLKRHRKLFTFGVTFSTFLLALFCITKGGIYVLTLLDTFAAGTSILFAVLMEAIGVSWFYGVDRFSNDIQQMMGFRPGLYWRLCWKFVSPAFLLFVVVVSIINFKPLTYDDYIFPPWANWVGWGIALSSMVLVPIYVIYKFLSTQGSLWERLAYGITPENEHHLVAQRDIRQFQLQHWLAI

Assay [2] addresses Retinoic acid receptor RXR-alpha (Homo sapiens) (UniProt P19793). Description: OT_NURR1_NURR1RXRa_0480: Odyssey Thera (OT) 8-hour HEK293T Protein Complementation Assay for Nurr1/retinoid X receptor (RXR) (AID 2283385). In short, it runs like this:
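Compounds are applied to HEK293T cells carrying Nurr1 and RXRα linked to reporter fragments. After 8 h, fluorescence intensity reports heterodimer formation, with DMSO as baseline.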

Assay [3] has the same target. Description: OT_NURR1_NURR1RXRa_1440: Odyssey Thera (OT) 24-hour HEK293T Protein Complementation Assay for Nurr1/retinoid X receptor (RXR) (AID 2283386). In short, it runs like this: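 Measured as fluorescence from a reconstituted split reporter, this 24 h HEK293T complementation assay scores compound-induced gain of Nurr1/RXRα association relative to DMSO.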
In assay [4] the target is Peroxisome proliferator-activated receptor gamma (Homo sapiens) (UniProt P37231). Description: OT_PPARg_PPARgSRC1_0480: Odyssey Thera (OT) 8-hour Protein-Complementation Assay for Peroxisome Proliferator-activated Receptor Gamma / SRC-1 Co-activator (AID 2283387).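 Note: nuclear to cytoplasmic split Venus YFP fluorescence ratio reporting PPARg SRC-1 interaction.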 In short, it runs like this: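 Split-YFP (IFP1/IFP2) PPARg/SRC-1 reporter, HEK293T, 37 °C, 5% CO2; 8 h compound; formaldehyde fix + Draq5; high-content imaging, N/C ratio, ≥350 cells/image, positive direction vs DMSO.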
Peroxisome proliferator-activated receptor gamma (Homo sapiens), sequence (P37231 whole entry, looked up): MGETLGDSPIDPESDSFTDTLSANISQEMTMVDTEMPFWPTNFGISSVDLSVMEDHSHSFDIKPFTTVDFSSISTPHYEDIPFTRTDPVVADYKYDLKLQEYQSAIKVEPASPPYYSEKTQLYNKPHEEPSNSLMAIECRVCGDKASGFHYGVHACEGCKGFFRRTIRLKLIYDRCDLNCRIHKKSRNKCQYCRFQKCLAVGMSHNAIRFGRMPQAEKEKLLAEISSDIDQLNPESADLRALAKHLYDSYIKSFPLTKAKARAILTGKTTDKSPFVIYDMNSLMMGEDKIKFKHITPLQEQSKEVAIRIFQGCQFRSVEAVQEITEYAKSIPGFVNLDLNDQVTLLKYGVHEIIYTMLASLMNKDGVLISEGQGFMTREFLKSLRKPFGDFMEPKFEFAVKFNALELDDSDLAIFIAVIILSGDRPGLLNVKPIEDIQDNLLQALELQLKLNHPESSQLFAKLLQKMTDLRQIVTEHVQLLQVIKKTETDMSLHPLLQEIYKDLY

For assay [5] the target is unchanged. Description: OT_PPARg_PPARgSRC1_1440: Odyssey Thera (OT) 24-hour Protein-Complementation Assay for Peroxisome Proliferator-activated Receptor Gamma/ SRC-1 Co-activator (AID 2283388).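 Note: nuclear to cytoplasmic ratio of reconstituted Venus YFP fluorescence in fixed imaged cells.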 The essentials: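 Protein-fragment complementation between PPARg and coactivator SRC-1 was measured by fluorescence imaging in transiently transfected HEK293T cells after 24 h treatment. Signal was quantified as N/C ratio in the 488 nm channel, with DMSO as negative control.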

The target of assay [6] is mouse Estrogen Receptor alpha (Era), Esr1 (gene 13982) (UniProt P19785). Description: NVS_NR_mERa: NovaScreen (NVS) Nuclear Receptor Binding Assay for mouse Estrogen Receptor alpha (Era) (AID 2283378).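 Note: hit means loss of bound radioligand signal relative to DMSO.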 The essentials: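 Extracted mouse Era incubated with tritiated or iodinated radioligand plus test chemical, 18 h. Bound fraction separated on filters, counted by scintillation. DMSO = negative control/baseline; duplicate single-point at 25 uM, then concentration-response follow-up.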
mouse Estrogen Receptor alpha (Era), Esr1 (gene 13982), sequence (P19785 whole entry, looked up): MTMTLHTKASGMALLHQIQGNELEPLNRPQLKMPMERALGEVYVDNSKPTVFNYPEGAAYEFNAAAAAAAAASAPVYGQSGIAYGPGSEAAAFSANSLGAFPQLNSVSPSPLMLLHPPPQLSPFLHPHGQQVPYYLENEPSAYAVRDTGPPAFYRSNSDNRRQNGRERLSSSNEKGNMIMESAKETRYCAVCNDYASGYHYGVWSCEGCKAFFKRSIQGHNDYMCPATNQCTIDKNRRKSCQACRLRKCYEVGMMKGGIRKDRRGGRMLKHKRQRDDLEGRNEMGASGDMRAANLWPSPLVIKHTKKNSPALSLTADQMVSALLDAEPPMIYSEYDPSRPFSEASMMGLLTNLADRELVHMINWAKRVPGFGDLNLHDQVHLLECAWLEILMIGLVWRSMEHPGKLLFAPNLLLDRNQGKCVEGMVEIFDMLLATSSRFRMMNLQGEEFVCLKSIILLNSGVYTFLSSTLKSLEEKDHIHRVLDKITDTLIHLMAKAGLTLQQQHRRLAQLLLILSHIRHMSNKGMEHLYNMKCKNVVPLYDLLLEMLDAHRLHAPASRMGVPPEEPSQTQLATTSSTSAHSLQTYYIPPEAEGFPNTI

Assay [7] concerns the target Agonist Androgen Response Element (ARE), AR (gene 367) (UniProt P10275). Description: OT_AR_ARELUC_AG_1440: Odyssey Thera (OT) 24-hour CHO-K1 Luciferase Assay for Agonist Androgen Response Element (ARE) (AID 2283379). In short, it runs like this:
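Agonist mode, 24 h exposure in CHO-K1 ARE-luciferase cells; values reflect luminescence induction over vehicle.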

The target of assay [8] is Estrogen receptor beta (Homo sapiens) (UniProt Q92731). Description: OT_ER_ERbERb_1440: Odyssey Thera (OT) 24-hour HEK293T Protein-Complementation Assay for Estrogen Receptor-beta/-beta Homodimer (AID 2283380).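 Note: fluorescence gain from ER beta LBD homodimer complementation read by laser scanning cytometry; scored as signal increase over DMSO baseline for both agonists and antagonists.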 In short, it runs like this: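 Fluorescence increase, nuclear for agonists or whole-cell for antagonists, relative to DMSO vehicle, quantified by laser scanning cytometer after fixation and Draq5 staining. Readout from 24 h treatment of HEK293T cells carrying complementation-paired ER beta LBD (aa 310-547).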
Estrogen receptor beta (Homo sapiens), sequence (Q92731 whole entry, looked up, the tested form may be a part): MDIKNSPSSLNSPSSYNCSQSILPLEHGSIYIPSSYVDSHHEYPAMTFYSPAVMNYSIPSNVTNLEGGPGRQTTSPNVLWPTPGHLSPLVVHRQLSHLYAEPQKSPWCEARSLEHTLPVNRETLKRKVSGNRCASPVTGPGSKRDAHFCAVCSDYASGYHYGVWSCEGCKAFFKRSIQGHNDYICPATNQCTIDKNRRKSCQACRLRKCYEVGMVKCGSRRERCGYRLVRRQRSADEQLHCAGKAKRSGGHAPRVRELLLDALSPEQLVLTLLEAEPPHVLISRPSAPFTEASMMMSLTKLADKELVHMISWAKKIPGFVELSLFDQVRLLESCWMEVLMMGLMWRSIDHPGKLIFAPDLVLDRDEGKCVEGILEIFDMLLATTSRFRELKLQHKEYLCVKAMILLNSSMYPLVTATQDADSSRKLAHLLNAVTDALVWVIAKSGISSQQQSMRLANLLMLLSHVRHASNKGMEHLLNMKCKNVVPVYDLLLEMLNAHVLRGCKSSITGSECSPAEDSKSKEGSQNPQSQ

Assay [9] has as its target Estrogen receptor (Homo sapiens) (UniProt P03372). Description: OT_ERa_GFPERaERE_0480: Odyssey Thera (OT) 8-hour HeLa Transcription Induction Assay for Estrogen Receptor (AID 2283381; active = hit-call score of the fitted dose curve at least 0.9, where 1 is the maximum; inactive = score below 0.9). In short, it runs like this:
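Cells (HeLa) receive compound; after 8 h, reporter fluorescence is imaged and quantified by high-content analysis. Gain-of-signal relative to DMSO gives the endpoint.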

Assay [10] shares this target. Description: OT_ERa_GFPERaERE_0120: Odyssey Thera (OT) 2-hour HeLa Transcription Induction Assay for Estrogen Receptor (AID 2283382). The essentials: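 Measures ESR1 pathway reporter gain-of-signal in HeLa cells after a 2-hour treatment, detected as fluorescent protein induction by microscopy, DMSO as baseline.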
Assay [11] has as its target Bile acid receptor (Homo sapiens) (UniProt Q96RI1). Description: OT_FXR_FXRSRC1_0480: Odyssey Thera (OT) 8-hour HEK293T Protein-Complementation Assay for Farnesoid X receptor/SRC-1 Co-activator (AID 2283383). The essentials: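 Co-activator recruitment to FXR was measured in living HEK293T cells, where interaction of the two fused partners restored an active fluorescent reporter. Signal gain after 8 h treatment was referenced to DMSO.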

The target is the same in assay [12]. Description: OT_FXR_FXRSRC1_1440: Odyssey Thera (OT) 24-hour HEK293T Protein-Complementation Assay for Farnesoid X receptor/SRC-1 Co-activator (AID 2283384). In short, it runs like this:
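Cell-based binding reporter: interaction of FXR with SRC-1 brings reporter fragments together, giving a fluorescence signal read 24 h after dosing of HEK293T cells.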

A short description of assay [13]: CEETOX_H295R_11DCORT: CeeTox H295R High-throughput Steroidogenesis Assay for 11-Deoxycortisol (11DCORT) (AID 2283432; active = hit-call score of the fitted dose curve at least 0.9, where 1 is the maximum; inactive = score below 0.9). The note with it: actives raise or lower the signal. In short, it runs like this:
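Steroidogenesis in human H295R cells: 48 h chemical exposure after forskolin priming, 11-deoxycortisol measured by LC-MS/MS.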

A short description of assay [14]: CEETOX_H295R_OHPREG: CeeTox H295R High-throughput Steroidogenesis Assay for OH-Pregnenolone (OHPREG) (AID 2283434; active = hit-call score of the fitted dose curve at least 0.9, where 1 is the maximum; inactive = score below 0.9). Particulars: actives raise or lower the signal. The essentials: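 Hormone levels in spent medium were measured by tandem mass spectrometry following liquid-liquid extraction. Cells (H295R) had been forskolin-stimulated (10 uM, 48 h) before a 48 h chemical exposure at 0.1% DMSO, with activity fitted in both directions against DMSO.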

Assay [15] can be described thus: CEETOX_H295R_OHPROG: CeeTox H295R High-throughput Steroidogenesis Assay for OH-Progesterone (OHPROG) (AID 2283435; active = hit-call score of the fitted dose curve at least 0.9, where 1 is the maximum; inactive = score below 0.9;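 for AC50: 17alpha-hydroxyprogesterone secreted into medium measured by HPLC-MS/MS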). The note with it: actives raise or lower the signal. The essentials: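 Secreted 17alpha-hydroxyprogesterone is read by tandem MS from media of forskolin-primed H295R cells dosed with chemical for 48 h. Activity is fitted in both directions against DMSO baseline; cytotoxic concentrations are re-tested diluted.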

Assay [16] in a line: CEETOX_H295R_CORTIC: CeeTox H295R High-throughput Steroidogenesis Assay for Corticosterone (CORTIC) (AID 2283437; active = hit-call score of the fitted dose curve at least 0.9, where 1 is the maximum; inactive = score below 0.9;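 note: corticosterone secreted into medium quantified by mass spectrometry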). Particulars: actives raise or lower the signal. The essentials: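 Corticosterone secreted into medium is measured by reverse-phase HPLC with tandem MS following liquid-liquid extraction. Cells are forskolin-stimulated (10 uM, 48 h) before 48 h test exposure; activity fitted in both directions against DMSO.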

Assay [17] in a line: CEETOX_H295R_CORTISOL: CeeTox H295R High-throughput Steroidogenesis Assay for Cortisol (AID 2283438; active = hit-call score of the fitted dose curve at least 0.9, where 1 is the maximum; inactive = score below 0.9;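 note: cortisol secreted into medium quantified by LC-MS/MS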). The note with it: actives raise or lower the signal. In short, it runs like this: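 Human adrenocortical H295R cells (passage ≤10) received test chemicals for 48 h after forskolin priming. Secreted cortisol was measured by LC-MS/MS.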
The nature of assay [18]: CEETOX_H295R_DOC: CeeTox H295R High-throughput Steroidogenesis Assay for DOC (AID 2283439; active = hit-call score of the fitted dose curve at least 0.9, where 1 is the maximum; inactive = score below 0.9). Particulars: actives raise or lower the signal. In short, it runs like this:
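Secreted DOC was quantified from H295R media by HPLC-MS/MS after 48 h chemical exposure following 48 h forskolin (10 uM) prestimulation. Values were fitted in both directions relative to DMSO, the negative control and baseline.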

A short description of assay [19]: CEETOX_H295R_ESTRADIOL: CeeTox H295R High-throughput Steroidogenesis Assay for Estradiol (AID 2283440; active = hit-call score of the fitted dose curve at least 0.9, where 1 is the maximum; inactive = score below 0.9;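 note: estradiol secreted into medium quantified by LC-MS/MS after dansyl derivatisation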). Particulars: actives raise or lower the signal. The essentials:
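Estradiol secreted into the medium was measured by tandem mass spectrometry after liquid-liquid extraction and dansylation. Human H295R cells had been forskolin-primed (10 uM, 48 h) before a 48 h chemical exposure with 0.1% DMSO.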

The nature of assay [20]: CEETOX_H295R_ANDR: CeeTox H295R High-throughput Steroidogenesis Assay for Androstenedione (ANDR) (AID 2283436; active = hit-call score of the fitted dose curve at least 0.9, where 1 is the maximum; inactive = score below 0.9;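 note: human H295R adrenal cells exposed for 48 h with androstenedione measured in medium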). Particulars: actives raise or lower the signal. In short, it runs like this:
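Read-out is androstenedione secreted into medium, measured by tandem mass spectrometry after liquid-liquid extraction. Cells were H295R, dosed for 48 h per modified OECD 456; activity fitted in both directions relative to DMSO.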

Consider 9 molecules from PubChem BioAssay (EPA / NIEHS).

Values joined by “and” are separate entries in the source; they are usually repeats but may differ in a detail not shown here. Equal values may be shown once. Inconclusive results are not listed. The source holds several records for some structures; these can differ, active in one and inactive in another. Active and inactive are the calls of the source. Rule for the calls, unless noted: active = hit-call score of the fitted dose curve at least 0.9, where 1 is the maximum; inconclusive = response in the unintended direction; inactive = score below 0.9.

Bile acid receptor (Homo sapiens), sequence (Q96RI1 whole entry, looked up, the tested form may be a part): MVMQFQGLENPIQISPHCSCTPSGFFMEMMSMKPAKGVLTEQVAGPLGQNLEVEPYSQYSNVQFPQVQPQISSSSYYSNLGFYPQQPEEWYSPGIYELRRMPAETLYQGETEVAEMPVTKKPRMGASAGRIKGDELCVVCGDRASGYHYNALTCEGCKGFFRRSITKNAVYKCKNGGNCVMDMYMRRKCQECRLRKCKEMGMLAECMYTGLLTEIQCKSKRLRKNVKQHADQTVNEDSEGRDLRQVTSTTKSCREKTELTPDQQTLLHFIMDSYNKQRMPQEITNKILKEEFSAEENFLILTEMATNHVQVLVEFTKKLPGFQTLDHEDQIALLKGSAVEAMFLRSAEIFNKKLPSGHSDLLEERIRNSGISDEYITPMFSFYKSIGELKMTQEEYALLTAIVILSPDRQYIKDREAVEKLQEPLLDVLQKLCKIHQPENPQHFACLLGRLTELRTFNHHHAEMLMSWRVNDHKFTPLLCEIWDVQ
Retinoic acid receptor RXR-alpha (Homo sapiens), sequence (P19793 whole entry, looked up, the tested form may be a part): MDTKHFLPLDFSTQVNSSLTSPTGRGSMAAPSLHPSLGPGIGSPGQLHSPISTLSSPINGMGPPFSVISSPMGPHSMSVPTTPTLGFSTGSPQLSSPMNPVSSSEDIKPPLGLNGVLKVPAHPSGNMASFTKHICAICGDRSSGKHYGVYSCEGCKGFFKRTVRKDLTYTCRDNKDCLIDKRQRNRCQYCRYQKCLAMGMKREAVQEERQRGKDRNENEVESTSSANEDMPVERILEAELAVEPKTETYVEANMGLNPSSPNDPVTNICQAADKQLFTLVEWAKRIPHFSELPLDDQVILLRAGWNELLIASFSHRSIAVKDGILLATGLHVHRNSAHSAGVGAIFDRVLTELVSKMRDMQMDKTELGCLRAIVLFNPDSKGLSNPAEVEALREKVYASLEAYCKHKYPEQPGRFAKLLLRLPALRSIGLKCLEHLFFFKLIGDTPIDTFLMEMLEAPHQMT
Estrogen receptor (Homo sapiens), sequence (P03372 whole entry, looked up): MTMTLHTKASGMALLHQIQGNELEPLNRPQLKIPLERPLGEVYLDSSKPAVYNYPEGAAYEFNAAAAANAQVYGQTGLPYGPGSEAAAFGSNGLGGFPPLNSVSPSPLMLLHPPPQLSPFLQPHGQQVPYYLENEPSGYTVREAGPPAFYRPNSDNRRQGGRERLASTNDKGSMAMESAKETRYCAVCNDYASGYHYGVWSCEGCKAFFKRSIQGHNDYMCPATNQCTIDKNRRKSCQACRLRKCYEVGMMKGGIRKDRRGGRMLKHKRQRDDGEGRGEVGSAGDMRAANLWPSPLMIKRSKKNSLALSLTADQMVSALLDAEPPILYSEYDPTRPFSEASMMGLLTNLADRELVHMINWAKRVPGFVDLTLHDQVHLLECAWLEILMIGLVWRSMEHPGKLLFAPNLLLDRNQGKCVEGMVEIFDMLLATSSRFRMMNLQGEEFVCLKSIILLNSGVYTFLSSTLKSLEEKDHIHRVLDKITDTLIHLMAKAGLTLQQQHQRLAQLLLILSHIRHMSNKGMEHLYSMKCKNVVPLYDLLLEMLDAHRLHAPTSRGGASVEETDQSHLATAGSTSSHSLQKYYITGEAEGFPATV
Agonist Androgen Response Element (ARE), AR (gene 367), sequence (P10275 whole entry, looked up): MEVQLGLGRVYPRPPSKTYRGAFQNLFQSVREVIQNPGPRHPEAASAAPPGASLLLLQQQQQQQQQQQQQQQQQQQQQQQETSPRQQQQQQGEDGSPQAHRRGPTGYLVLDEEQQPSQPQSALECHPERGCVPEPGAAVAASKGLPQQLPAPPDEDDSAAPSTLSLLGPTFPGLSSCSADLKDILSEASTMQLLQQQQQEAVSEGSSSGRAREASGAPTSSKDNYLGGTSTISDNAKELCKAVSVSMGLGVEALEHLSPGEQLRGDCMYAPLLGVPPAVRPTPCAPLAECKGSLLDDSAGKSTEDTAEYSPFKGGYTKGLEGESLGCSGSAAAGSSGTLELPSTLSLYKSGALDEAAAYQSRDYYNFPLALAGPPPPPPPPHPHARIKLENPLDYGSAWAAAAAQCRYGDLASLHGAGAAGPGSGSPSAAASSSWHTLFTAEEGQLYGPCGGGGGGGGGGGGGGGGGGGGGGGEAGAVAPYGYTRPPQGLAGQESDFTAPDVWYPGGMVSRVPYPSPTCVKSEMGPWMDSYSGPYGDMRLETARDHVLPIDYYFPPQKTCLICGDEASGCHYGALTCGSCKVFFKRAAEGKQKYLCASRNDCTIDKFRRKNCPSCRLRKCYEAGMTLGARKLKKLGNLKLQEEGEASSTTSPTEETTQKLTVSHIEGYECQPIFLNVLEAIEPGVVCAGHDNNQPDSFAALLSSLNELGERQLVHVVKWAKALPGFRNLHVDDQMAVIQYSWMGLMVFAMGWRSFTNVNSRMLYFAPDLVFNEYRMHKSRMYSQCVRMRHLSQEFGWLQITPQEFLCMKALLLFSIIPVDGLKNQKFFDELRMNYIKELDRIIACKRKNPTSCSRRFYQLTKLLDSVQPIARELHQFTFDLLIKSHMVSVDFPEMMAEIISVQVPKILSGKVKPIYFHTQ

In the case of `Oc1ccc(C(c2ccc(O)cc2)(C(F)(F)F)C(F)(F)F)cc1`, in [1], the AC50 is 16.1 µM (active). Further, the call in assay [2], in assay [3], in assay [4] and in assay [5] was inactive.
Take `CCOC(=O)C(O)(c1ccc(Cl)cc1)c1ccc(Cl)cc1`: in assay [1], the AC50 was 15.5 µM (active). Further, the outcome in assay [6], in [7], in [8], in [9], in assay [10] and in assay [4] was inactive. Besides, the molecule was classed as inactive in assay [5].
With `C=CC(=O)NCNC(=O)C=C`, the call in assay [6], in assay [8], in assay [9], in [10], in assay [2] and in [3] was inactive. Moreover, the result in assay [4] and in assay [5] was inactive.
With `CC(C)(c1ccccc1)c1ccc(O)cc1`, the AC50 in [1] is 15.5 µM (active); in [6] it was 2.98 µM (active) and 11 µM (active); in [8], 2 µM (active) and 11.9 µM (active) and 2.17 µM (active); in assay [9], 770 nM (active) and 897 nM (active) and 861 nM (active); in assay [10] it was 633 nM (active) and 791 nM (active) and 967 nM (active). In addition, the outcome in [6], in [4] and in [5] was inactive.
As to `Cc1cc(O)ccc1Cl`, the molecule was classed as inactive in [6], in [10], in [11], in assay [2], in assay [3] and in assay [4]. For the same molecule, the outcome in assay [5], in assay [13], in assay [14], in assay [16], in assay [17] and in assay [18] was inactive. Moreover, the molecule was called inactive in assay [19]. Besides, the AC50 in assay [8] is 52.5 µM (active); in assay [12], 34.7 µM (active); in assay [15], 21.5 µM (active).
`c1ccc(-c2ccccc2)cc1`: the call in [1], in assay [8], in [9], in [10], in [11] and in assay [3] was inactive. Besides, the outcome in assay [4] and in [5] was inactive.
As to `O=NN(c1ccccc1)c1ccccc1`, the AC50 in assay [1] was 14 µM (active). Further, the molecule was called inactive in [9], in assay [10], in assay [11], in [12], in assay [2] and in assay [3]. Also, the molecule was called inactive in [4] and in assay [5].
For `O=C(NC(=O)c1c(F)cccc1F)Nc1cc(Cl)c(OC(F)(F)C(F)F)c(Cl)c1`, the molecule was called inactive in assay [7], in assay [8], in assay [9], in assay [10], in assay [2] and in assay [3]. Moreover, the molecule was called inactive in [4], in assay [5], in assay [13], in assay [14], in [15] and in assay [20]. Moreover, the molecule was called inactive in assay [16], in [17], in [18] and in assay [19].
`CCCN(CCC)N=O`: the outcome in assay [6], in assay [8], in assay [9], in assay [10], in assay [2] and in assay [3] was inactive. For the same molecule, the molecule was classed as inactive in assay [4] and in assay [5].

The AC50 is the concentration at which the activity in the assay is half-maximal.
